Screening data as filed in PubChem BioAssay.
Hsp70 activator: transcriptional activators of Hsp70. HeLa Hsp70 promoter luciferase reporter, luminescence; scaled: vehicle 0, proteasome-inhibitor control 100%. activation, % at 10 µM. 200,000 compounds, 0.04% hits;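 active = activation above the mean across all tested compounds plus 3 SD, cutoff set per campaign, cut at about 5.5% in these data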
NALP1 yeast inh: blocks the NALP1 inflammasome reconstituted in yeast | S. cerevisiae NALP1/ASC/caspase-1 growth, X-gal OD620, 72 h | 280,000 compounds, 0.61% hits | AID 2071 | inhibition, % at 10 µM; in the data active = inhibition mostly above about 24%, no sharp cut-off; inactive = mostly below about 32%
HSP90 refold inh: HSP90 refolding inhibition in rabbit reticulocyte lysate; 290,000 compounds, 0.91% hits; inhibition, % at 5.6 µM; AID 1789; luciferase refolding luminescence, 3 h;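 active = inhibition above the screen-wide mean plus 3 SD, computed separately per campaign, cut at about 16% in these data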;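 also: inhibitors lower the luminescence because luciferase stays unfolded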
HSF-1 act: increases HSF-1 driven luciferase reporter signal; AID 504408; 300,000 compounds, 1.7% hits; activation, % at 9 µM; NIH3T3-HGL HSF-1 luciferase reporter, MG132, 8 h; 100% = twice DMSO control signal;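 active = mean replicate activation of at least 50% with a set share of replicates each reaching 50%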
p-CIP stab down: lowers stability of the mouse p/CIP coactivator protein | F442A p/CIP-EGFP cells, EGFP fluorescence, 16 h | 290,000 compounds, 0.01% hits | decrease of EGFP signal, % at 10 µM;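 active = EGFP signal decrease of at least 30% at 10 µM or well 3 SD below plate mean, unless failing retest; inactive = the rest, including hits failing retest or dose response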
HSF1 inh: HSF1 inhibition; activity change, negative = inhibition, % at 7.5 µM (by protocol); 300,000 compounds, 0.77% hits; AID 2098; NIH3T3-HGL HSE-luciferase, MG132-induced, luminescence 8 h; hits give low values;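 active = more than half of replicate wells show activity change below -50%, luminescence cut by over half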;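 also: luciferase reports HSF-1 transcriptional activity via heat shock element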
A number is an active result. Compounds with a hit are over-represented: about 3.8% of the library has one in this group of screens.

What do the screens show for `COc1cc(C2NC(=O)NC(C)=C2C(=O)OC2CCCCC2)cc(Cl)c1O` (configuration not stated)?
NALP1 yeast inh: inactive; HSP90 refold inh: inactive; HSF-1 act: 62; p-CIP stab down: inactive; HSF1 inh: inactive

What do the screens show for `Cc1ccc2c(c1)/C(=N/OS(=O)(=O)c1ccccc1)CCS2`?
Hsp70 activator: inactive; HSP90 refold inh: inactive; HSF-1 act: inactive; HSF1 inh: inactive

What do the screens show for `Cc1ccc(OC(=O)COc2ccccc2C)c(-n2nc3ccccc3n2)c1`?
Hsp70 activator: inactive; NALP1 yeast inh: inactive; HSP90 refold inh: inactive; HSF-1 act: inactive; p-CIP stab down: inactive; HSF1 inh: inactive

Results for CCN(CC)S(=O)(=O)c1ccc2[nH]cc(C(=O)NCCN3CCCCCC3)c(=O)c2c1 ?
Hsp70 activator: inactive; NALP1 yeast inh: 32.5; HSP90 refold inh: inactive; HSF-1 act: inactive; p-CIP stab down: inactive; HSF1 inh: inactive

How did O=C(Oc1ccc(C(=S)N2CCOCC2)cc1Br)c1cc(Cl)ccc1Cl do in these assays?
Hsp70 activator: inactive; NALP1 yeast inh: inactive; HSP90 refold inh: inactive; HSF-1 act: 78; p-CIP stab down: inactive; HSF1 inh: inactive

How did O=C(c1cccc2c1C(=O)N(Cc1cccnc1)C2)N1CCN(c2ccccc2)CC1 do in these assays?
Hsp70 activator: inactive; NALP1 yeast inh: inactive; HSP90 refold inh: inactive; HSF-1 act: inactive; p-CIP stab down: inactive; HSF1 inh: inactive

Results for CC[n+]1c(/C=C/N(C)c2ccccc2)n(-c2ccccc2)c2ccc(-c3nc4ccccc4s3)cc21 ?
NALP1 yeast inh: 46; HSP90 refold inh: inactive; HSF-1 act: inactive; p-CIP stab down: inactive; HSF1 inh: inactive

Results for OC(COc1ccc2ccccc2c1Br)Cn1cnc(-c2ccccc2)c1 (configuration not stated) ?
Hsp70 activator: inactive; NALP1 yeast inh: inactive; HSP90 refold inh: inactive; HSF-1 act: inactive; p-CIP stab down: inactive; HSF1 inh: -82

What do the screens show for `O=C(/C=C/c1ccccc1)Nc1ccc(CN2CCOCC2)cc1`?
Hsp70 activator: inactive; NALP1 yeast inh: inactive; HSP90 refold inh: inactive; HSF-1 act: inactive; p-CIP stab down: inactive; HSF1 inh: inactive

How did O=C(NC1CCN(Cc2ccc(Cl)cc2Cl)CC1)c1ccccc1 do in these assays?
NALP1 yeast inh: inactive; HSP90 refold inh: inactive; HSF-1 act: inactive; p-CIP stab down: inactive; HSF1 inh: inactive

How did CN(C)S(=O)(=O)c1ccc(C(=O)NCc2nnc(SCC(=O)NCc3ccco3)o2)cc1 do in these assays?
NALP1 yeast inh: inactive; HSP90 refold inh: inactive; HSF-1 act: inactive; p-CIP stab down: inactive; HSF1 inh: inactive

What do the screens show for `COc1ccc2oc(=O)c(C(=O)N3CCN(c4ccccc4)CC3)cc2c1`?
Hsp70 activator: inactive; NALP1 yeast inh: inactive; HSP90 refold inh: inactive; HSF-1 act: 82; p-CIP stab down: inactive; HSF1 inh: inactive

Results for O=C(NC1CC1)c1sc2cc(Cl)ccc2c1Cl ?
HSF-1 act: inactive; HSF1 inh: inactive

Results for COc1cc(/C=C2/SC(=S)N(CC(=O)O)C2=O)ccc1OC(=O)c1ccco1 ?
NALP1 yeast inh: inactive; HSP90 refold inh: inactive; HSF-1 act: inactive; p-CIP stab down: inactive; HSF1 inh: inactive

Results for O=C(COC(=O)C1CC2C=CC1C2)Nc1cccc(S(=O)(=O)N2CCCCC2)c1 (configuration not stated) ?
Hsp70 activator: inactive; NALP1 yeast inh: inactive; HSP90 refold inh: inactive; HSF-1 act: inactive; p-CIP stab down: inactive; HSF1 inh: inactive

How did CC(C)C1Cc2c(sc3c2c(=O)n(-c2ccccc2)c2n[nH]c(=S)n32)CO1 (configuration not stated) do in these assays?
HSP90 refold inh: inactive; HSF-1 act: inactive; p-CIP stab down: inactive; HSF1 inh: inactive

What do the screens show for `COc1ccc(C2=NN(C(C#N)c3ccc(OC)cc3)C(c3ccccc3)C2)cc1` (configuration not stated)?
Hsp70 activator: inactive; NALP1 yeast inh: inactive; HSP90 refold inh: inactive; HSF-1 act: 64; p-CIP stab down: inactive; HSF1 inh: inactive

What do the screens show for `Cc1cc(C(=O)OCC(=O)Nc2ccc(S(N)(=O)=O)cc2)c2ccccc2n1`?
Hsp70 activator: inactive; NALP1 yeast inh: inactive; HSP90 refold inh: inactive; p-CIP stab down: 62

What do the screens show for `Cc1cc(/C=C2\SC(=S)N(C)C2=O)c(C)n1-c1ccccc1O`?
HSF-1 act: inactive; HSF1 inh: inactive

What do the screens show for `COc1cccc(C(c2sc3nc(C)nn3c2O)N2CCN(C(=O)c3ccco3)CC2)c1` (configuration not stated)?
Hsp70 activator: inactive; HSP90 refold inh: inactive; HSF-1 act: inactive; p-CIP stab down: inactive; HSF1 inh: -85

What do the screens show for `CCc1ccccc1NC(=O)C1(S(=O)(=O)c2ccc(C)cc2)CC1`?
NALP1 yeast inh: inactive; HSP90 refold inh: inactive; HSF-1 act: inactive; p-CIP stab down: inactive; HSF1 inh: inactive
